Laboratory results reported in paper PMC7862700, “An all-to-all approach to the identification of sequence-specific readers for epigenetic DNA modifications on cytosine”.

How the values were obtained:
Assay in all cases: DAPPL (digital affinity profiling via proximity ligation, sequencing); 10 mM Tris-HCl pH 7.5, 50 mM NaCl, 1 mM DTT, 4% glycerol, room temperature, 30 min; GST-TFs on glutathione beads, 16-mer random dsDNA library, 0.1% formaldehyde crosslink after washing; high values mean tight binding
FEV = biological target: T1, FEV (Homo sapiens, UniProt Q99581 1-238); conditions: protein: recombinant; tags: N-terminal GST; dsDNA, one strand shown
T1 sequence: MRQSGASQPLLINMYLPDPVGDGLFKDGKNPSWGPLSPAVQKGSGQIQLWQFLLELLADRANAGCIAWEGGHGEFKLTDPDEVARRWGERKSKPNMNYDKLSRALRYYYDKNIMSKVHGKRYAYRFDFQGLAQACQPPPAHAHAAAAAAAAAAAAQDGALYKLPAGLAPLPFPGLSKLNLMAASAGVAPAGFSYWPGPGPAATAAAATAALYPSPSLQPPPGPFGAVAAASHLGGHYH
In short: (§1)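 Binding signal is each hexamer's read frequency for a factor divided by its frequency in the tag-only sample. The factors were GST-fused human transcription factors from yeast, captured on glutathione beads, DNA-barcoded and pooled with that sample. Pools were incubated with 200 nmole of a random double-stranded 16-mer DNA library in Tris/NaCl/DTT/glycerol buffer at room temperature for 30 min, then washed, crosslinked with 0.1% formaldehyde, proximity-ligated with BsaI/T4 ligase (1 h, 37 °C), PCR-amplified and sequenced on an Illumina NextSeq500.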

ETV5 = ETV5 (Homo sapiens, UniProt P41161 1-510); conditions: protein: recombinant; tags: N-terminal GST; dsDNA, one strand shown
In short: as §1

HSF1 = HSF1 (Homo sapiens, UniProt Q00613 1-529); conditions: protein: recombinant; tags: N-terminal GST; chain copies: 3; dsDNA, one strand shown
In short: as §1

SPIC = biological target: T2, SPIC (Homo sapiens, UniProt Q8N5J4 1-248); conditions: protein: recombinant; tags: N-terminal GST; dsDNA, one strand shown
T2 sequence: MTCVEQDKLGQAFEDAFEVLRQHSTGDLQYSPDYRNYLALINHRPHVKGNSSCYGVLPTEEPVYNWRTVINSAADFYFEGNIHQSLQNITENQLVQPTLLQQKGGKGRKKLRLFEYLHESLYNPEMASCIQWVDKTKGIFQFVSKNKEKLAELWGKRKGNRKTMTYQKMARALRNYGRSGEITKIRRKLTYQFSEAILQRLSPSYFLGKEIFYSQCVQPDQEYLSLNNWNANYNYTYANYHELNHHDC
In short: as §1

ELF4 = ELF4 (Homo sapiens, UniProt Q99607 1-663); conditions: protein: recombinant; tags: N-terminal GST; dsDNA, one strand shown
In short: as §1

ELK4 = biological target: T3, ELK4 (Homo sapiens, UniProt P28324-2 1-405); conditions: protein: recombinant; tags: N-terminal GST; dsDNA, one strand shown
T3 sequence: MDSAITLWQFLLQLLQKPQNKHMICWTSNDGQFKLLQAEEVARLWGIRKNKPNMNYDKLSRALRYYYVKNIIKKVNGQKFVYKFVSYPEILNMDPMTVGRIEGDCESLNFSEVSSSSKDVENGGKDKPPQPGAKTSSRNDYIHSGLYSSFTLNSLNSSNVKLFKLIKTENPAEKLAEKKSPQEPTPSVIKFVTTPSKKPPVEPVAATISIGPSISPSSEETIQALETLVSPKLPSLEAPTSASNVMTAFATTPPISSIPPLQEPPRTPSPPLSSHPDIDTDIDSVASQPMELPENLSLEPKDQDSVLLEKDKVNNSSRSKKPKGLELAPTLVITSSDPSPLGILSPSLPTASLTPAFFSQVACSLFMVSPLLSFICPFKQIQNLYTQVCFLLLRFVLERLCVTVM
In short: as §1

ETV2 = biological target: T4, ETV2 (Homo sapiens, UniProt O00321 1-342); conditions: protein: recombinant; tags: N-terminal GST; dsDNA, one strand shown
T4 sequence: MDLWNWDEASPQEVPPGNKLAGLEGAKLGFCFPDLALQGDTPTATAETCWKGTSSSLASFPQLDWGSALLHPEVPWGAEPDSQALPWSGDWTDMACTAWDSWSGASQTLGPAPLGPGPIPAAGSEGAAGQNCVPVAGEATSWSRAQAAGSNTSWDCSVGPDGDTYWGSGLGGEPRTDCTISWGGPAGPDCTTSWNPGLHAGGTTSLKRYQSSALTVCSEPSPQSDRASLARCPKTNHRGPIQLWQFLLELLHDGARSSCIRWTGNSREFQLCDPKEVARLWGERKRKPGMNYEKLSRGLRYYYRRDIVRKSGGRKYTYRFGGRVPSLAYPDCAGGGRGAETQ
In short: as §1

ELF3 = biological target: T5, ELF3 (Homo sapiens, UniProt P78545 1-371); conditions: protein: recombinant; tags: N-terminal GST; dsDNA, one strand shown
T5 sequence: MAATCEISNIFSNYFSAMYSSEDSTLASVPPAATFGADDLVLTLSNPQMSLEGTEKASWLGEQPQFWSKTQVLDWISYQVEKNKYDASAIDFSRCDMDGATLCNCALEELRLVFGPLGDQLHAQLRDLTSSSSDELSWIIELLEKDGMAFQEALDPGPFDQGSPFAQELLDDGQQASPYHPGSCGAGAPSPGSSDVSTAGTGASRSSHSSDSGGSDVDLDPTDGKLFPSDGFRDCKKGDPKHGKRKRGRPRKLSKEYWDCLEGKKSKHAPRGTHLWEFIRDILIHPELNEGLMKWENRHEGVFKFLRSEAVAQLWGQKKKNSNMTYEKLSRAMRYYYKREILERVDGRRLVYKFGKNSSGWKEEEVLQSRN
In short: as §1

CRX = CRX (Homo sapiens, UniProt O43186 1-299); conditions: protein: recombinant; tags: N-terminal GST; dsDNA, one strand shown
In short: as §1

ETV1 = ETV1 (Homo sapiens, UniProt P50549 1-477); conditions: protein: recombinant; tags: N-terminal GST; dsDNA, one strand shown
In short: as §1

ERF = biological target: T6, ERF (Homo sapiens, UniProt P50548 1-548); conditions: protein: recombinant; tags: N-terminal GST; dsDNA, one strand shown
T6 sequence: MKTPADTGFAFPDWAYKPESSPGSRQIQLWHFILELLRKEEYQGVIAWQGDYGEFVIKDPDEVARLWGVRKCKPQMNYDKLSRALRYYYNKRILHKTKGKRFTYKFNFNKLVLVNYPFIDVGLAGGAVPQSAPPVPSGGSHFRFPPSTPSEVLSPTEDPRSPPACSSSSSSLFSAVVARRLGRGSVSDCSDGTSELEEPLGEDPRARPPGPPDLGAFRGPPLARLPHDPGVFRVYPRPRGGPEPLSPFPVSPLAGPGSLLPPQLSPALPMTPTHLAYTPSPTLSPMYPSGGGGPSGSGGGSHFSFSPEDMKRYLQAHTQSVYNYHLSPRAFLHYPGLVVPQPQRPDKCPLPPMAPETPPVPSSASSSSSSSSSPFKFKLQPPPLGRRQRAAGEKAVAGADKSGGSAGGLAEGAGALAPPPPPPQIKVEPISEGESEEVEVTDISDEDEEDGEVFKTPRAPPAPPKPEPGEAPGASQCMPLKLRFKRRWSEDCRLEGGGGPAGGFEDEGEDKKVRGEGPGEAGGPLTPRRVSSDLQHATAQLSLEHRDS
In short: as §1

ETV3L = biological target: T7, ETV3L (Homo sapiens, UniProt Q6ZN32 1-361); conditions: protein: recombinant; tags: N-terminal GST; dsDNA, one strand shown
T7 sequence: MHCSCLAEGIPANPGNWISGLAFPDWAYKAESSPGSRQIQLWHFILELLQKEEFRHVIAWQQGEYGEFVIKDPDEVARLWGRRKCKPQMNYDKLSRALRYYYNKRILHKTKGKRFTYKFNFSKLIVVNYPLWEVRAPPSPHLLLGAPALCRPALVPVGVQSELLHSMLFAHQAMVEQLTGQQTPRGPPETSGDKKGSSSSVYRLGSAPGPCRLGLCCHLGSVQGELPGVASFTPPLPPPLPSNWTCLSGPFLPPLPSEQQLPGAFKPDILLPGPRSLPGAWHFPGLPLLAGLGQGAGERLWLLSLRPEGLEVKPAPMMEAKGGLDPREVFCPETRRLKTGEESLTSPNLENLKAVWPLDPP
In short: as §1

ETS2 = biological target: T8, ETS2 (Homo sapiens, UniProt P15036 1-469); conditions: protein: recombinant; tags: N-terminal GST; dsDNA, one strand shown
T8 sequence: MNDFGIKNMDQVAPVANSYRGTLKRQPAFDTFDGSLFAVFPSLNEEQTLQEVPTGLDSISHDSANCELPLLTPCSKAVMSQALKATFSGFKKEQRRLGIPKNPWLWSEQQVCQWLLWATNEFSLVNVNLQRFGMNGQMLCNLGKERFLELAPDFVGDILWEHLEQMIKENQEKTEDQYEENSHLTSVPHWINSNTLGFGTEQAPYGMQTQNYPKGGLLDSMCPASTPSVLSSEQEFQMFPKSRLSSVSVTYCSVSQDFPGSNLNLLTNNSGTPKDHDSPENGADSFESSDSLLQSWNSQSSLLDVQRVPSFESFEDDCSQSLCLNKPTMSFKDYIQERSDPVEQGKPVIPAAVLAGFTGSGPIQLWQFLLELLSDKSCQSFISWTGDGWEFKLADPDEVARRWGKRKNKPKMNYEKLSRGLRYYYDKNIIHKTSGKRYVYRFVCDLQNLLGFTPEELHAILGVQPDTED
In short: as §1

SPDEF = biological target: T9, SPDEF (Homo sapiens, UniProt O95238 1-335); conditions: protein: recombinant; tags: N-terminal GST; dsDNA, one strand shown
T9 sequence: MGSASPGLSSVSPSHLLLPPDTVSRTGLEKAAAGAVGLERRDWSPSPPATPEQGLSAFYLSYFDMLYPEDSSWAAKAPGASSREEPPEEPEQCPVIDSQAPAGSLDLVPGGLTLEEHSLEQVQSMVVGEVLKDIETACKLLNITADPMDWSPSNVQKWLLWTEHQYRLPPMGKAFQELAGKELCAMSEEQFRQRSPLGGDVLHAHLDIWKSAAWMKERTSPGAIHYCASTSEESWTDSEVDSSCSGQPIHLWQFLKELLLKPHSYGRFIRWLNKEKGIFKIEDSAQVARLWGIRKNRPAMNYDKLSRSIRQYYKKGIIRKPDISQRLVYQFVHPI
In short: as §1

ETV7 = biological target: T10, ETV7 (Homo sapiens, UniProt Q9Y603 1-341); conditions: protein: recombinant; tags: N-terminal GST; dsDNA, one strand shown
T10 sequence: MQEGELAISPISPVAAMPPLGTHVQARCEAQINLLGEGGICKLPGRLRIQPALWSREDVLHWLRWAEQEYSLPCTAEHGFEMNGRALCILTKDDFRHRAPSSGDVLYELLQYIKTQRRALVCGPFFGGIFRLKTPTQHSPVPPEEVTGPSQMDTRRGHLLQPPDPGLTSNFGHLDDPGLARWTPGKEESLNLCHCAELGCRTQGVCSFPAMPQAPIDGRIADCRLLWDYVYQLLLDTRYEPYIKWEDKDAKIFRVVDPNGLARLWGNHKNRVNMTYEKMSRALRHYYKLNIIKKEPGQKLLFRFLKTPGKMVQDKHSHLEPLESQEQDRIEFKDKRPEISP
In short: as §1

ELF5 = biological target: T11, ELF5 (Homo sapiens, UniProt Q9UKW6-2 1-255); conditions: protein: recombinant; tags: N-terminal GST; dsDNA, one strand shown
T11 sequence: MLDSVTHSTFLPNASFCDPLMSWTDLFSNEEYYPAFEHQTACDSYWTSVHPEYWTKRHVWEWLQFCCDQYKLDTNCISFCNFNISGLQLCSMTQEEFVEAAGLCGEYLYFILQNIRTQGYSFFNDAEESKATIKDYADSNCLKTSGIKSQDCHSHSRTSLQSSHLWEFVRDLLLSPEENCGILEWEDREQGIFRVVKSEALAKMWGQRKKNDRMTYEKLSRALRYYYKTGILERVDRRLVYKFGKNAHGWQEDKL
In short: as §1

ETV3 = biological target: T12, ETV3 (Homo sapiens, UniProt P41162-2 1-143); conditions: protein: recombinant; tags: N-terminal GST; dsDNA, one strand shown
T12 sequence: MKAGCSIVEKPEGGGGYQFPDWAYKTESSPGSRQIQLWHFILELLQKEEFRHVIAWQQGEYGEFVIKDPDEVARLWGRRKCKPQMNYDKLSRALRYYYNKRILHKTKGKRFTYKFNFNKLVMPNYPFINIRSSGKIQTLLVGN
In short: as §1

ETV6 = ETV6 (Homo sapiens, UniProt P41212 1-452); conditions: protein: recombinant; tags: N-terminal GST; dsDNA, one strand shown
In short: as §1

ELF4, sequence (Q99607 whole entry): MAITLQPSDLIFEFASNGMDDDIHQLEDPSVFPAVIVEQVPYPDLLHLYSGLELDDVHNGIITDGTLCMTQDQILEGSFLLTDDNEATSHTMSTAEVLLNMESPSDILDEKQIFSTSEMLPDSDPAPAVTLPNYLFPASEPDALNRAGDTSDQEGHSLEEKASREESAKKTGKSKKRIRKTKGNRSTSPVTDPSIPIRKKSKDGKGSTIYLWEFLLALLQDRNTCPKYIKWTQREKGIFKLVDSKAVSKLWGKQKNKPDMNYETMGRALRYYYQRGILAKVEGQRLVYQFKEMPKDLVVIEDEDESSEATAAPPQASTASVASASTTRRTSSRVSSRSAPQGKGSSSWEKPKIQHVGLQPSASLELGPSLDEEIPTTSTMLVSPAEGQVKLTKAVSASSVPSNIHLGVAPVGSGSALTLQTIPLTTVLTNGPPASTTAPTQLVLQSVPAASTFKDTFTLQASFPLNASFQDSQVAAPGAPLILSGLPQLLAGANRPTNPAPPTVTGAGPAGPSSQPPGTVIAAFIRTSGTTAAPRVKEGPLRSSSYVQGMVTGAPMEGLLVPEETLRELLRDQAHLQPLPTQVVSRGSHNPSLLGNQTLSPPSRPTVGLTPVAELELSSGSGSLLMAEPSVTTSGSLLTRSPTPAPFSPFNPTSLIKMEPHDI
ETV6, sequence (P41212 whole entry): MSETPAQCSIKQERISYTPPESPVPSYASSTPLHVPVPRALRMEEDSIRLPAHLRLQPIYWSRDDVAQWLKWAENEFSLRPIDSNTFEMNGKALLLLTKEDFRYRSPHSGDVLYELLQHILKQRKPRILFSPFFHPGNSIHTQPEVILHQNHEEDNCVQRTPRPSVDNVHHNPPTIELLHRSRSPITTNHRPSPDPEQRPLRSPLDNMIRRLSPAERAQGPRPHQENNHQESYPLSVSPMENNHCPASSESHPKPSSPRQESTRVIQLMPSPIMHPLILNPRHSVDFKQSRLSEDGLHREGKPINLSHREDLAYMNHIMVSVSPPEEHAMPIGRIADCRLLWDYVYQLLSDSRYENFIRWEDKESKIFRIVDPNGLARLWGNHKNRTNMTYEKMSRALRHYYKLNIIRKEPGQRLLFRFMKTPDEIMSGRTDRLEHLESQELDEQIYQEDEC
ETV1, sequence (P50549 whole entry): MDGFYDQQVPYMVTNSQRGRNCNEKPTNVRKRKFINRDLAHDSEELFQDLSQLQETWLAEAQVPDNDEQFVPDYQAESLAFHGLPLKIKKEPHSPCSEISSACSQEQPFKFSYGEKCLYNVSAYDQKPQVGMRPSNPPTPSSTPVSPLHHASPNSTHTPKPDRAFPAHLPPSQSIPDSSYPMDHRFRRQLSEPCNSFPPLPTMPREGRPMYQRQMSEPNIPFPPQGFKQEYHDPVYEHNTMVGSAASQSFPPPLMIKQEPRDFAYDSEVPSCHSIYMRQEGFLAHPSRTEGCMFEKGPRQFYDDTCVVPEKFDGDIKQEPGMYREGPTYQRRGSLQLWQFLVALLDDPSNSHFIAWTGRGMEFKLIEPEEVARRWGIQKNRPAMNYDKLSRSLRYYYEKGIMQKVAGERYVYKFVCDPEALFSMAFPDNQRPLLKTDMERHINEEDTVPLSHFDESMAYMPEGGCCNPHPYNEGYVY
ETV5, sequence (P41161 whole entry): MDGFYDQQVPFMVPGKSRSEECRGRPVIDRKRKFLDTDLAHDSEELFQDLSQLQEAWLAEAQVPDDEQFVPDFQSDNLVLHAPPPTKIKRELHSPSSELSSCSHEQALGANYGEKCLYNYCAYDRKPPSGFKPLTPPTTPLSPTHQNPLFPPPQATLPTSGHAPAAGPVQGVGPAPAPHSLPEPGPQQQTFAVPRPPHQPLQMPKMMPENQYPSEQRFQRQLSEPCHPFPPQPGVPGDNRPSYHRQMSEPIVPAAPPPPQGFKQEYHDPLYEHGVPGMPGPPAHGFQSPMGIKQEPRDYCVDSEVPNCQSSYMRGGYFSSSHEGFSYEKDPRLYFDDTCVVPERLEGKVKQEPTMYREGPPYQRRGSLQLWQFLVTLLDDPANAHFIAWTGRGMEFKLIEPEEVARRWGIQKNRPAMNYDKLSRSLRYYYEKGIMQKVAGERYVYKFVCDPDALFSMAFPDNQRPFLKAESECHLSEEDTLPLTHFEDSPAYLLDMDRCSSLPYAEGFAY
HSF1, sequence (Q00613 whole entry): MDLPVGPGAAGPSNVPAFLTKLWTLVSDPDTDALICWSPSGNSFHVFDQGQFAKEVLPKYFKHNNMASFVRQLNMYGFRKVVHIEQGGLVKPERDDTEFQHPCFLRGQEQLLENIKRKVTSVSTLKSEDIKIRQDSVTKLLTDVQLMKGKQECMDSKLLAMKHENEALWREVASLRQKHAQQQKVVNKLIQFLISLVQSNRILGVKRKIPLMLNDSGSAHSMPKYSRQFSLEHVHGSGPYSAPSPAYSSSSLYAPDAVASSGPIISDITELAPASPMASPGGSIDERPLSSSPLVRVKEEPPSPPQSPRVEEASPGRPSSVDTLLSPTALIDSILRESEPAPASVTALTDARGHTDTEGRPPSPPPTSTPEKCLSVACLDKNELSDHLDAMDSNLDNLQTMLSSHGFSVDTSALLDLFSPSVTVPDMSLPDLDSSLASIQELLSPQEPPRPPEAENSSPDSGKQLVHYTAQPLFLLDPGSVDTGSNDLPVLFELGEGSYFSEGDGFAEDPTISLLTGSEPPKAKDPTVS
CRX, sequence (O43186 whole entry): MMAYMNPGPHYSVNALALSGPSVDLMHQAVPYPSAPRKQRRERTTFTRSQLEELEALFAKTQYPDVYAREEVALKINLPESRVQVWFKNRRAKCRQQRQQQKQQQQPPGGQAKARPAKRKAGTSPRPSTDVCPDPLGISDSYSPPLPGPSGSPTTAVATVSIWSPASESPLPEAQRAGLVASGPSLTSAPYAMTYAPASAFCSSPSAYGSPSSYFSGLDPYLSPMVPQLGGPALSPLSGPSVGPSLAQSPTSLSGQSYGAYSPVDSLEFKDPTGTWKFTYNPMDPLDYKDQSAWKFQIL

With TATATG the binding signal (FEV) was 1.33 fold enrichment (6-mer frequency, TF over GST control), the binding signal (ETV5) was 1.34 fold enrichment (6-mer frequency, TF over GST control) and the binding signal (HSF1) was 1.28 fold enrichment (6-mer frequency, TF over GST control). The binding signal (SPIC) was 1.47 fold enrichment (6-mer frequency, TF over GST control), the binding signal (ELF4) was 1.31 fold enrichment (6-mer frequency, TF over GST control) and the binding signal (ELK4) was 1.65 fold enrichment (6-mer frequency, TF over GST control). For the same sequence, the binding signal (ETV2) was 1.25 fold enrichment (6-mer frequency, TF over GST control), the binding signal (ELF3) was 1.46 fold enrichment (6-mer frequency, TF over GST control) and the binding signal (CRX) was 1.44 fold enrichment (6-mer frequency, TF over GST control). For the same sequence, the binding signal (ETV1) was 1.33 fold enrichment (6-mer frequency, TF over GST control), the binding signal (ERF) was 1.48 fold enrichment (6-mer frequency, TF over GST control) and the binding signal (ETV3L) was 1.35 fold enrichment (6-mer frequency, TF over GST control). The binding signal (ETS2) was 1.38 fold enrichment (6-mer frequency, TF over GST control), the binding signal (SPDEF) was 1.29 fold enrichment (6-mer frequency, TF over GST control) and the binding signal (ETV7) was 1.29 fold enrichment (6-mer frequency, TF over GST control). For the same sequence, the binding signal (ELF5) was 1.39 fold enrichment (6-mer frequency, TF over GST control), the binding signal (ETV3) was 1.41 fold enrichment (6-mer frequency, TF over GST control) and the binding signal (ETV6) was 1.34 fold enrichment (6-mer frequency, TF over GST control).
